Experimental data as given in ChEMBL document CHEMBL4513216, “Probing the Open Global Health Chemical Diversity Library for Multistage-Active Starting Points for Next-Generation Antimalarials” (ACS Infect Dis, 2020).
Hit rate of the full screen: of about 69,000 compounds, about 8,600 (12%) showed an effect of 50% or more. What follows is part of a selection rich in strong results, with near analogues and random picks from the rest.

System: Plasmodium berghei
Assay: Screen against P. berghei liver stage (PbLuc), transformed with Luciferase, at 10uM
Assay type: functional, HepG2
Details: tested at 10 uM

| Structure (SMILES) | INHIBITION [%] |
| --- | --- |
| CC(C)NC(=O)N1CCN(CC2CC2)CC2(CC(=O)N(C)C2)C1 (stereo unspecified) | 79.5 |
| COc1ccc(-c2cn[nH]c2)cc1CNC1CCCC1 | 9.04 |
| NS(=O)(=O)CCNC(=O)C1(c2ccc(Br)cc2)CC1 | -8.19 |
| Cc1nn(C)c(C)c1CNCc1cccnc1N1CCOCC1 | 22.5 |
| CN(C)c1cc(C2CCCN(Cc3cnn(C)c3)C2)ccn1 (stereo unspecified) | 3.85 |
| CCN(Cc1ccoc1)C(=O)C1CN(C(=O)OC(C)(C)C)C1 | -26.7 |
| Cc1nnc(NC(=O)NCc2ccc(OC(C)C)nc2)s1 | 21.5 |
| Cc1nc(CN2CCCC(CCc3cccc(C(F)(F)F)c3)C2)co1 (stereo unspecified) | 62.4 |
| Cc1nccc(N(C)Cc2ncc(-c3ccccc3C(=O)O)s2)n1 | 1.635 |
| Cc1ccsc1CN(CCN(C)C)C(=O)c1cc2ccccc2[nH]1 | 71 |
| Cc1nn(C)c(C)c1OCC(=O)NCC(O)c1ccccc1F (stereo unspecified) | 57.5 |
| Cc1cc(C)c(CNC(=O)N2CCCC2c2ccccn2)c(=O)[nH]1 (stereo unspecified) | -14.7 |
| COc1ccc(-c2nccn2C[C@@H]2CCCN3CCCC[C@H]23)cc1 | 65.3 |
| Cc1nn(C)c(Cl)c1C1CCCN1CC(=O)NC1CCCCC1 (stereo unspecified) | 14.7 |
| COCCc1noc(CN2CCCC2c2c(C)nn(C)c2OC)n1 (stereo unspecified) | 17.4 |
| COc1ccc2cc(C3CN(C(=O)N(C)C)CCO3)ccc2c1 (stereo unspecified) | 85.4 |
| CCN(CCC1CCN(C(=O)NCc2nncn2CC)CC1)CC1CC1 | -38.2 |
| COc1ccc(CN(C)[C@@H]2COC[C@H]2c2ccc(F)cc2)c(OC)c1 | 59.9 |
| COc1cc2c(cc1CCC(=O)O)CCC2 | -5.7 |
| CC(C)c1nc(CN(C)C(=O)CCc2ccc3c(c2)OCO3)cs1 | 19.4 |
| O=C(Cc1cccs1)NCC1(O)CCSCC1 | -24.5 |
| COC(=O)c1ccc2c(-c3ccnc(N[C@@H](C)CO)n3)c[nH]c2c1 | 18.9 |

| Structure (SMILES) | INHIBITION [%] |
| --- | --- |
| Cc1cc(C)cc(N(C)S(=O)(=O)c2cc(C(=O)O)cs2)c1 | 34.7 |
| O=C1CC(c2ccc(F)cc2)c2snc(C(=O)O)c2N1 (stereo unspecified) | 15.9 |
| CCN(C)C[C@@H]1CN(C(=O)NC2CCCCC2)C[C@@H]1CO | 24.5 |
| CSCC[C@H]1CN2CCC[C@H]2CN1Cc1coc2ccc(C)cc2c1=O | 43.6 |
| CCc1nc(C2CCCN2C(=O)c2ccc(N(C)C)nn2)no1 (stereo unspecified) | 24.295 |
| CC(=O)NCc1ccc(C(=O)N2CCCC2c2cnn(C)c2)cc1 (stereo unspecified) | -12.1 |
| C/N=C1\c2cc3cc(OC)ccc3n2CCN1Cc1ccccc1 | 83 |
| Cn1cnnc1S(=O)(=O)C1CCN(C(=O)c2cccs2)CC1 | 41.8 |
| COc1ccc2c(c1)OCC(CNC(=O)c1ccc3[nH]nnc3c1)C2 (stereo unspecified) | 4.52 |
| Cc1ncc2c(n1)CN(CC(=O)Nc1ccc(Cl)cn1)CC2 | 46.2 |
| CC(C)CCN(C(=O)c1cccc(NC(N)=O)c1)C1CC1 | 12.4 |
| Cn1nc(CNC(=O)CC#N)c2c1CN(CC1CC1)CC2 | 16.9 |
| Cc1ccoc1C(=O)NCCOc1ccc(C(F)(F)F)cn1 | 31.7 |
| Cc1csc(N2CCCN(C(=O)c3ccoc3C)CC2)n1 | 15.3 |
| CCC(=O)N1C[C@@H](C(=O)NC)[C@H](c2ccnc(N3CCCC3)n2)C1 | 1.93 |
| C[C@@H]1CN(CC(C)(C)N2CCOCC2)CC[C@@]1(O)C1CCOCC1 | 27.7 |
| COCCNC(=O)C[C@@H]1COC[C@H]2CN(C(=O)C3CCOCC3)C[C@@H]12 | 69.3 |
| Cc1cccc(CN2CCCC2c2cccc(Nc3nccs3)n2)c1 (stereo unspecified) | 72 |
| COc1cc(OC)c(C2SCC(=O)Nc3n[nH]cc32)cc1OC (stereo unspecified) | 26.8 |
| C[S+]([O-])CCNC(=O)N1CCN(c2cc(F)ccc2F)CC1 (stereo unspecified) | 0.348 |
| COc1nn(C)c2c1CCCN(C(=O)COc1ccccc1)C2 | -15.7 |
| Cc1cnc(C(=O)N2Cc3ncn(C)c3C(COCC(C)C)C2)cn1 (stereo unspecified) | 43 |

| Structure (SMILES) | INHIBITION [%] |
| --- | --- |
| O=C(Cc1ccsc1)N1C[C@@H]2COC[C@]2(COCc2cccnc2)C1 | 30.3 |
| CC(Nc1c(F)cc(C#N)cc1F)c1cccc(S(N)(=O)=O)c1 (stereo unspecified) | -68.1 |
| CC(C)CC(C#N)NC(=O)CCNC(=O)C(C)(C)C (stereo unspecified) | 55.5 |
| COc1cc(N2CCN(Cc3ccsc3)C(CCO)C2)nc(N)n1 (stereo unspecified) | 23.3 |
| O=C(NCCO)Nc1cnc2cc(Cl)ccc2c1O | 24.4 |
| O=S1(=O)NC(=CSCc2ccccc2)Nc2ccccc21 | 38 |
| COCCNc1ccccc1CNC(=O)C1CCCOC1 (stereo unspecified) | 35.1 |
| CC[C@@]1(O)CCN(C(=O)c2ccc(-n3cnnc3)cc2)C[C@H]1O | 20.6 |
| CN(C)CC(=O)N1CCC2(CC1)COCCN(Cc1ccncc1)C2 | 61.4 |
| CCn1ccnc1CN1CCCN(C(=O)c2ccsc2)CC1 | 16.165 |
| Cc1ccc(N2CCN(C)c3ncccc3C2)nn1 | 48.2 |
| OCc1cc2ccccc2nc1NC1CC=CC1 | 62.8 |
| CCn1cc(NC(=O)C(C)n2ncc(Cl)c2C)c(C(=O)NCC(C)C)n1 (stereo unspecified) | 11 |
| CC1CCN(c2nc3cn(-c4ccccc4)c(=O)c-3c[nH]2)CC1 | -21.5 |
| O=C1NCCN(CC2CC2)C12CCN(Cc1ccco1)CC2 | 45.5 |
| O=C1CCc2cc(C(=O)NCc3ccc(Cl)s3)ccc2N1 | -28.6 |
| O=C(CCc1nccs1)N1CCN(c2ncccn2)CC1 | 26.1 |
| Cc1nc(C2CCCN(C(=O)c3cnn(C4CCCCC4)c3)C2)no1 (stereo unspecified) | -25.9 |
| O=C(c1cnccn1)N1CCCC(Cc2cncc3ccccc23)C1 (stereo unspecified) | -39.4 |
| COCCN1CCC2(CC1)CN(C(=O)c1cccs1)CCO2 | -23.3 |
| O=C(N1CCC2(CC1)[C@H](O)C[C@@H]2O)C1(c2ccccc2F)CC1 | 25.9 |
| CC(=O)C(C)CC(=O)N(Cc1cccc(C)c1)C(C)C (stereo unspecified) | 68.4 |

| Structure (SMILES) | INHIBITION [%] |
| --- | --- |
| COC1CCN(C(=O)C2CC(=O)N(c3ccccc3Br)C2)CC1 (stereo unspecified) | 61.7 |
| CCOCC1CCN(C(=O)c2sc(C)cc2OC(F)F)CC1 | 0.325 |
| CC1CCN(CCCNC(=O)C2CCCCC2)CC1 | -32.3 |
| NC(=O)c1cccc2nc([C@H]3CCN(Cc4ccccn4)C3)[nH]c12 | 66.6 |
| O=C1CSC(c2ccc(O)cc2)c2sccc2N1 (stereo unspecified) | 88.1 |
| CCc1ccccc1NCc1nc2[nH]c(C)c(C)c(=O)n2n1 | 52.5 |
| O=C(COCC(F)(F)C(F)F)N1CCC2(CCCN(CCO)C2=O)C1 (stereo unspecified) | -8.97 |
| CN(C)C(=O)CN1CC[C@H]2CN(S(C)(=O)=O)C[C@@H]2C1=O | -41.8 |
| Cc1noc([C@@H]2C[C@H]3OCC[C@H]3N(S(=O)(=O)c3cccnc3)C2)n1 | 30.1 |
| CCNc1ncc(C(=O)NC2CCOCC2)cn1 | 1.94 |
| O=C(c1cn[nH]c1)N1CCC2(CCCN(Cc3ccc(F)c(F)c3)C2)C1 (stereo unspecified) | 25.8 |
| COc1ccc(CCNc2cc(-c3nc(C)no3)ccn2)cc1OC | 10.8 |
| COCCCn1ccc(NC(=O)NCc2cccc(N(C)C)c2)n1 | 21.5 |
| CCc1ncc(C(=O)NCCN2CCNC2=O)cn1 | 22.285 |
| Cc1c(Br)c(C(F)(F)F)nn1C(C)C(=O)O (stereo unspecified) | 8.49 |
| CCSCCC(C)N(C)C(=O)c1cc(C)on1 (stereo unspecified) | -93.6 |
| CN(Cc1cc(C(C)(C)C)n[nH]1)C(=O)c1ccc2nccn2c1 | 48.3 |
| Cc1nnc(SCCC(=O)N(C)Cc2ccc(F)cc2F)[nH]1 | 1.96 |
| Cn1cc(C2CCCN2C(=O)Cc2coc(-c3ccccc3)n2)cn1 (stereo unspecified) | 13.9 |
| c1ccn(Cc2nnc3n2CCCN(Cc2ccoc2)C3)c1 | -13.1 |
| Nc1cc(-c2cc(O)cc(C(=O)O)c2)c2cc[nH]c2n1 | 35.4 |
| COc1cc(CNC(=O)Nc2nnc(C(C)C)s2)ccn1 | -69.3 |

| Structure (SMILES) | INHIBITION [%] |
| --- | --- |
| O=C(c1cc2cc(I)ccc2[nH]1)N1CCC(Nc2cccnn2)CC1 | 9.54 |
| Cc1cc(C)n(CC2CN(c3ccc(C#N)cn3)CCO2)n1 (stereo unspecified) | 23.7 |
| O=C1CC2(CCN(C(=O)c3ccncc3)CC2)Oc2c(Cl)cc(Cl)cc21 | -29 |
| CCOC(=O)Cn1ccc(O)c(Cc2ccc(Cl)cc2Cl)c1=O | 1.95 |
| CCN(CC1COc2ccccc2O1)C(=O)CCn1cncn1 (stereo unspecified) | -4.4 |
| O=C([C@H]1C[C@H]2OCC[C@H]2N(C(=O)c2ccnnc2)C1)N1CCCCO1 | 19.5 |
| N#Cc1ccccc1CN1CCC(CN2CCOCC2)C1 (stereo unspecified) | -19.8 |
| CCc1c(C)nn(CCN2CC3(CCOC3)CCC2=O)c1C (stereo unspecified) | 44.3 |
| Cc1csc(N2CCCN(c3cc(C)nc(C)c3C#N)CC2)n1 | 91.9 |
| CCN(CC)C(=O)Cn1cc(C(=O)NCCc2scnc2C)nn1 | 10.6 |
| O=C(NC[C@H]1OC[C@@H](NC2CCNCC2)[C@@H]1O)C1CCCC1 | 24.5 |
| CN(C)C1CCCN(C(=O)NCc2ccccc2-n2cccn2)C1 (stereo unspecified) | 21.5 |
| O=C(c1cnc2ccccc2c1)N1CCC2(CCN2c2ncccn2)C1 (stereo unspecified) | -78.5 |
| COc1ccc(C(=O)N(c2ccc(OC)c(F)c2)C(C)C)cn1 | 75.2 |
| Cc1ccc(N2C[C@H]3CCC[C@@H](CN(C)C)[C@H]3C2)nn1 | -10.5 |
| O=C(NCC1CC[C@@H]2[C@@H]1OCCN2Cc1cccs1)c1ccco1 (stereo partly specified) | 12.1 |
| CCC1=NN2C(=N)C(=Cc3cccn3-c3ccc(Cl)cc3)C(=O)N=C2S1 | 76.7 |
| O=C(CCN1CCN(c2ccc3nncn3n2)CC1)NC1CCCC1 | -51.5 |
